Results from the supplement of paper PMC7156485.
± gives the standard deviation of the averaged measurements.

Key:
Conditions in all cases: concentration: 10 µM; 24 h
HCC1569 [1] = assay: cell number relative to DMSO (% of DMSO); higher = more cells (less growth inhibition / toxicity)
Procedure, shortened: (§1)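 H1.0 nuclear intensity or cell number is stated as percent of the plate control, based on the median of replicates, and HCC1569 values were smoothed for positional effects. These came from HCC1569 and TDF cells treated with compounds at 10 µM for 24 h at 37 °C in triplicate, then fixed in 3.7% formaldehyde and stained with a rabbit anti-H1.0 antibody, an AlexaFluor 647 secondary and DAPI.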

TDF [2] = assay: as above
Procedure, shortened: as §1

TDF [3] = assay: H1.0 immunofluorescence intensity relative to DMSO (% of DMSO); higher = stronger H1.0 induction, active = 120 or more
Procedure, shortened: as §1

HCC1569 [4] = assay: H1.0 immunofluorescence intensity relative to DMSO (% of DMSO); higher = stronger H1.0 induction, active = 140 or more
Procedure, shortened: as §1
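Throughout, for H1.0 immunofluorescence intensity relative to DMSO: TDF is a line of transformed human dermal fibroblasts of mesenchymal origin.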
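Throughout, for cell number relative to DMSO: TDF denotes transformed human dermal fibroblasts of mesenchymal origin.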

SMILES | cell number (HCC1569 [1]) | cell number (TDF [2]) | H1.0 immunofluorescence intensity (TDF [3]) | H1.0 immunofluorescence intensity (HCC1569 [4])
CC(=O)OC1C(=O)C2(C)C(O)CC3OCC3(OC(C)=O)C2C(OC(=O)c2ccccc2)C2(O)CC(O)C(C)=C1C2(C)C (stereo not drawn) [Baccatin III] | 105 | 112 | 111 (inactive) | 105 (inactive)
COc1ccccc1CN[C@H]1C2CCN(CC2)[C@H]1C(c1ccccc1)c1ccccc1 | 95.3 | 97.3 | 105 (inactive) | 125 (inactive)
CCCCCC(C=CC=CCC=CCC=CCCCC(=O)O)OO (stereo not drawn) | 106 | 100 | 96.4 (inactive) | 113 (inactive)
CN(c1nc2ccccc2s1)C1CCN(CC(O)COc2ccc(F)c(F)c2)CC1.Cl.Cl (stereo not drawn) | 84.8 | 88.9 | 99 (inactive) | 141 (active)
CCCN1CCCC2Cc3[nH]ncc3CC21 (racemic) | 99.6 | 96.7 | 100 (inactive) | 106 (inactive)
COc1cc(C2c3cc4c(cc3C(O)C3COC(=O)C23)OCO4)cc(OC)c1OC (stereo not drawn) [Picropodophyllin] | 58.3 | 10.9 | 165 (active) | 128 (inactive)
CCCN1CCCC(c2cccc(O)c2)C1.Cl (stereo not drawn) [S(-)-3PPP hydrochloride] | 99.1 | 110 | 94.8 (inactive) | 104 (inactive)
CCC1(O)C(=O)OCc2c1cc1n(c2=O)Cc2cc3ccccc3nc2-1 (stereo not drawn) [Camptothecin] | 54.2 ± 2.9 | 24 ± 1.1 | 128 (active) | 120 (inactive)
CCN(C)C(=O)Oc1cccc([C@H](C)N(C)C)c1.O=C(O)C(O)C(O)C(=O)O | 98.4 | 98.9 | 106 (inactive) | 96.1 (inactive)
CCC(C)C1OC2(C=CC1C)CC1CC(CC=C(C)C(OC3CC(OC)C(OC4CC(OC)C(O)C(C)O4)C(C)O3)C(C)C=CC=C3COC4C(O)C(C)=CC(C(=O)O1)C34O)O2 (stereo not drawn) [Abamectin] | 101 | 94.4 | 101 (inactive) | 103 (inactive)
COc1ccc(OC)c(C(O)C(C)N)c1.Cl (stereo not drawn) [Methoxamine hydrochloride] | 101 | 106 | 95.2 (inactive) | 94.3 (inactive)
Cl.NCCc1ccc(O)cc1 [4-Hydroxyphenethylamine hydrochloride] | 96.2 | 100 | 96.7 (inactive) | 100 (inactive)
CC(C)N(CCC(C(N)=O)(c1ccccc1)c1ccccn1)C(C)C.O=P(O)(O)O (stereo not drawn) [Disopyramide phosphate] | 106 | 105 | 97.6 (inactive) | 94.1 (inactive)
C=C(C)C1Cc2c(ccc3c2OC2COc4cc(OC)c(OC)cc4C2C3=O)O1 (stereo not drawn) [Rotenone] | 59.7 ± 1.6 | 16.2 ± 0.54 | 147 (active) | 178 (active)
CS(=O)(=O)O.Oc1ccc2c3c1OC1c4oc5ccccc5c4CC4(O)C(C2)N(CC2CC2)CCC314 (stereo not drawn) [Naltriben methanesulfonate] | 98.1 | 105 | 92.4 (inactive) | 105 (inactive)
O=C(O)C(=O)c1cn(Cc2ccccc2)c2ccc(-c3ccc(OC(F)(F)F)cc3)cc12 | 99.9 | 106 | 94 (inactive) | 99.4 (inactive)
C=CCN1CC(C)N(C(c2ccc(C(=O)N(CC)CC)cc2)c2cccc(OC)c2)CC1C (stereo not drawn) | 102 | 102 | 96.5 (inactive) | 87.8 (inactive)
CCCN1CCc2cccc3c2C1Cc1ccc(O)c(O)c1-3.Cl (stereo not drawn) [R(-)-Propylnorapomorphine hydrochloride] | 93.2 | 91.8 | 92.9 (inactive) | 105 (inactive)
CNc1ccc2oc(CC3OC4(CCC3C)OC(C(C)C(=O)c3ccc[nH]3)C(C)CC4C)nc2c1C(=O)O (stereo not drawn) | 70.4 | 49.7 | 151 (active) | 124 (inactive)
CC(=O)NC1CN2CCC(O)C2C(O)C1O (stereo not drawn) [6-Acetamido-6-deoxy-castanospermine] | 103 | 103 | 97.2 (inactive) | 87.4 (inactive)
CC(Cc1ccc(OCC(=O)[O-])cc1)NCC(O)c1cccc(Cl)c1.[Na+] (stereo not drawn) | 104 | 110 | 89.5 (inactive) | 88.6 (inactive)
C[N+]1(C)CCOC(O)(c2ccc(-c3ccc(C4(O)C[N+](C)(C)CCO4)cc3)cc2)C1.[Br-].[Br-] (stereo not drawn) [Hemicholinium-3] | 100 | 106 | 92 (inactive) | 87.8 (inactive)
